About 83,000 compounds went through this panel and 20% of them were active in at least one assay; those are over-represented in the sample as a whole.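 Compound tested at a single concentration for 48 hours in 96-well plates; a percent growth value below 10 was scored as active.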 Values without a mark were called inactive. The source made the active and inactive calls.
These compounds were tested on HL-60(TB) leukemia (assay: NCI-60 one-dose screen, 48 h (100 = growth as untreated, 0 = no growth, -100 = all killed)). Details: 10 µM unless noted.

`COC(=O)c1cc(=O)nc(N/N=C/c2ccc(C)cc2)s1` was tested. Which growth did it give?
The growth was 105%.

Which growth does the source give for `Cc1ccc2c3c(cccc13)-c1ccccc1C2=O` here?
The growth was 99%.

`CCCCCCCCCC(C)NC(=O)CCl` (stereo not given) was tested. Which growth did it give?
The growth was 92.3%.

For `Cc1ccc(NS(=O)(=O)c2ccc3c(c2)C(=O)CC(c2ccc(C(=O)C(C)C)cc2)N3)cc1C` (stereo not given), which growth is on record?
The growth was 61.4%.

How did the growth turn out when `CCC(=O)Nc1ccccc1C#C/C=C\C#Cc1ccccc1SC` was run?
The growth was -16.2% (active).

How did the growth turn out when `COc1cc(NCC(O)CN(CC(C)C)CC(C)C)c2nc(C)ccc2c1` (stereo not given) was run?
The growth was 81.2%.

Which growth does the source give for `O=C1CN(Cc2ccc(C(=O)NO)cc2)C(=O)[C@@H](Cc2ccccc2)N1` here?
The growth was 130%.

How did the growth turn out when `Cc1ccccc1C1CC(=O)c2ccccc2C1C` (stereo not given) was run?
Its growth is 98.6%.

`c1ccc(-c2cn3ccnc3c(-c3ccc4c(c3)ncn4C3CCCCC3)n2)cc1` was tested. Which growth did it give?
The growth was 80.7%.

How did the growth turn out when `Cc1n(Cc2ccc3ccccc3n2)cc[n+]1Cc1ccc2ccccc2n1` was run?
The growth was 34.2%.

For `C=C(C)[C@@H]1CC[C@]2(C(=O)NCCCN)CC[C@]3(C)[C@H](CC[C@@H]4[C@@]5(C)CC[C@H](O)C(C)(C)[C@@H]5CC[C@]43C)[C@@H]12`, which growth is on record?
The growth was 1.25% [100 µM] (active).

With `CCCCCCCCCCCCCCCCOc1ccccc1NC(=O)CC(C)=O` as the compound, how does the growth read?
Its growth is 98%.

With `COc1cc(/C=C/c2cc(/C=C/c3ccc(O)c(OC)c3)n(C(=O)c3ccc(Cl)cc3)n2)ccc1O` as the compound, how does the growth read?
The growth was -12.4% (active).

`CCCN1C(=O)N(CCC)C2C1NN=c1s/c(=C3\C(=O)N(C(C)C)c4ccccc43)c(=O)n12` (stereo not given) was tested. Which growth did it give?
Its growth is 0.788% (active).

Which growth does the source give for `C/C=C(\C)C(=O)N[C@H]1CC[C@]2(C)C3CC[C@@]4(C)C(CC[C@@H]4C(C)N(C)C)C3CCC2[C@H]1OC(C)=O` (stereo not given in full) here?
Its growth is 18.2%.

Which growth does the source give for `COC(=O)C1OC1c1cc([N+](=O)[O-])ccc1OC` (stereo not given) here?
Its growth is 99.1%.

Which growth does the source give for `CCCN(CCC)CCCNC(=O)c1cc2c(-c3ccc(OC)c(OC)c3)nn(C)c2s1` here?
The growth was -13.4% (active).

With `Cc1cc(NCC(=O)Nc2ccc(-c3nc4ccccc4s3)cc2)no1` as the compound, how does the growth read?
The growth was 96.5%.

For `O=C(Nc1ccc(-n2cc(-c3ccncc3)c(-c3ccc(O)c(Cl)c3)n2)cc1)Nc1cccc(Cl)c1Cl`, which growth is on record?
Its growth is 78.8%.

With `CCOC(=O)C(CC(=O)O)=C(C(=O)OCC)C(=O)OCC` as the compound, how does the growth read?
Its growth is 99.6%.

With `COc1cnc2c(c1)C(=O)c1c-2n(CCCNC(C)C)c(=O)c2cc(F)ccc12` as the compound, how does the growth read?
The growth was -38.7% (active).

How did the growth turn out when `COc1ccccc1NC1=C(N2CCCCC2)C(=O)c2ccccc2C1=O` was run?
The growth was 72.6%.

With `Cc1nn2c(/C=C3/C(=O)Nc4cc(Cl)ccc43)c(-c3ccccc3)nc2s1` as the compound, how does the growth read?
The growth was 32.2%.

For `CCc1cc2c(cc1N1CCC(N3CCOCC3)CC1)C(C)(C)c1[nH]c3cc(C#N)ccc3c1C2=O`, which growth is on record?
The growth was -6.15% (active).

How did the growth turn out when `O=C1c2cccc3cccc(c23)C(=O)N1CCCCN1CCN(CCCCOc2ccc(-c3nc4ccc(N5CCOCC5)cc4[nH]3)cc2)CC1` was run?
Its growth is 92.6%.

Which growth does the source give for `COc1cccc(NC(=O)c2sc3nc4c(cc3c2N)CN(Cc2ccccc2)CC4)c1` here?
Its growth is 50.1%.

For `Cn1cc(-c2nonc2-c2cn(C)c3ccccc23)c2ccccc21`, which growth is on record?
Its growth is -27% (active).

With `CCOC(=O)c1cc2c(n(C)c1=O)-c1cnn(-c3ccc(OC)cc3)c1CC2` as the compound, how does the growth read?
Its growth is 113%.

How did the growth turn out when `C[C@]12CC[C@@H]3c4cc(OC(F)F)c(O)cc4CC[C@H]3[C@@H]1CC[C@@H]2OS(N)(=O)=O` was run?
Its growth is 7.66% (active).

`Cc1c(C)c(C)c([N+](=O)[O-])c([N+](=O)[O-])c1C` was tested. Which growth did it give?
The growth was 109%.

For `NCCNc1ccc([N+](=O)[O-])cc1`, which growth is on record?
The growth was 91.9%.

For `CCCO/N=C/c1ccccn1`, which growth is on record?
Its growth is 94.8%.

How did the growth turn out when `O=C(CCN1CCCCC1)c1ccc2ccccc2c1` was run?
Its growth is 112%.

`CN(C)CCCN=c1cc2c(=O)n(CCCN(C)C)c(=O)c3c(NCCCN(C)C)cc4c(O)n(CCCN(C)C)c(=O)c1c4c3-2` was tested. Which growth did it give?
The growth was 61.2%.

`O=C(/C=C(/C=C/c1csc2ccccc12)OB(F)F)/C=C/c1csc2ccccc12` was tested. Which growth did it give?
The growth was 2.68% (active).

For `N#Cc1c(N)n2c(nc1=Nc1ccc([N+](=O)[O-])cc1)sc1cc(Cl)ccc12`, which growth is on record?
The growth was 117%.

For `O=C(Nc1cccc(Cl)c1)Nc1ncc(CCNc2ncnc3ccsc23)s1`, which growth is on record?
The growth was 8.72% (active).

How did the growth turn out when `S=c1c2ncccc2c(-c2ccccn2)nn1Cc1ccccn1` was run?
The growth was 71.6%.

`Cc1cc(C)c(CCc2cc(C)c(C)cc2C)cc1C` was tested. Which growth did it give?
The growth was 99.9%.

How did the growth turn out when `COc1ccc(S(=O)(=O)N(Cc2ccc3c(n2)C=CC(C)(C)O3)C2CCC2)cc1OC` was run?
Its growth is -13.5% (active).

Reference: PubChem BioAssay (NCI)
